Screening data: PubChem BioAssay, ICCB-Longwood Screening Facility, Harvard Medical School
This is a sample that favours compounds with a hit; in the whole collection about 0.68% have one here.
Mtb hypoxia rep: PubChem AID 1159583 | M. tuberculosis hypoxia-regulated fluorescent reporter, fluorescence | fluorescence inhibition, % (concentration not given with the values) | 300,000 tested, 0.1% active; in the data active = fluorescence inhibition mostly above about 23%, no sharp cut-off; inactive = mostly below about 17%
ugtP null kill: growth inhibition of ugtP-null S. aureus, primary screen, RN4220 ugtP deletion, OD600; 330,000 tested, 0.54% active; 16 h; AID 1259309, 2017; growth inhibition, % (test concentration not listed); in the data active = growth inhibition above about 68%;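 also: plate controls were untreated wells for no effect and antibiotic for full effect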
RN4220 kill: growth inhibition of S. aureus RN4220, primary screen, OD600 | inhibition, % (concentration not given with the values) | 330,000 tested, 0.33% active | 16 h; in the data active = inhibition above about 85%;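 also: plate controls were untreated cells for no effect and reference antibiotic for full effect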
Starred values were filed as active, the others as inactive; nt = not tested or not shown.

SMILES	Mtb hypoxia rep	ugtP null kill	RN4220 kill
C#CCOCCOCCOCCNc1nc(N2CCN(C(=O)C(C(C)CC)n3cc(C(N)CC(C)C)nn3)CC2)nc(N2CCN(C(=O)C(C(C)CC)n3cc(C(N)CC(C)C)nn3)CC2)n1 (stereo not given)	15	-8	-1
Cc1[nH]n(-c2ccc(Br)cc2)c(=O)c1C=NNC(=O)c1ccccc1	3	97*	94*
O=C(NCCN1CCOCC1)C1(C(F)(F)F)CC(=CCc2ccccc2)CCCO1 (stereo not given)	21	3	5
Cc1ccc(C(=O)Nc2nnc(-c3ccncc3)o2)cc1	-9	9	-5
N#C/C(=C(/O)CSc1ccccn1)c1nc2ccccc2s1	14	50	64
Cc1ncc(C[n+]2csc(CCOC(=O)CC34CC5CC(CC(C5)C3)C4)c2C)c(N)n1	-4	-4	-1
CCCCC(=O)N1CC=CC(c2ccc(OC)cc2)N(Cc2ccc(F)cc2)C(=O)C1C (stereo not given)	7	9	4
Cc1cc(C(F)F)nn1CC(=O)N1CCSCC1	7	-1	0
Cc1cc(C=C2SC(N)=NC2=O)c(C)n1-c1ccccc1	11	-6	5
Cc1nnc(SCC2=C(C(=O)O)N3C(=O)[C@@H](NC(=O)Cn4cnnn4)[C@H]3SC2)s1	nt	100*	97*
COc1ccc([N+](=O)[O-])cc1Nc1c2ccccc2nc2ccccc12	-3	1	-5
O=C(c1ccc(CS(=O)c2cccc(Cl)c2)o1)N1CCOCC1 (stereo not given)	4	7	2
CCOC(=O)C=CC1CC(c2ccccc2)(c2ccccc2)CO1 (stereo not given)	17	9	3
Brc1cc(Br)c2nc3c(cc2c1)CCC3	54*	-3	11
CS(=O)(=O)c1ccc(C(O)C(CF)NC(=O)C(Cl)Cl)cc1 (stereo not given)	nt	100*	99*
O=C(C=CNc1ccc(F)c(Cl)c1)c1ccco1	2	3	8
O=C1C(=Cc2cccs2)N=C(c2cccs2)N1Nc1ccccc1	3	-26	-5
CCCCN(C)S(=O)(=O)c1ccc(C(=O)Nc2nnc(C3=COCCO3)o2)cc1	-3	4	14
CC(C)Oc1cc(-n2c(=S)[nH]c3ccccc3c2=O)c(Cl)cc1Cl	nt	101*	100*
COc1ccc(NC(=O)N(C)CC2Oc3c(NS(=O)(=O)c4ccc(OC)cc4)cccc3C(=O)N(C(C)CO)CC2C)cc1 (stereo not given)	18	-2	1
Cc1c(CCC(=O)O)c(=O)oc2c(C)c3occ(-c4ccc(Br)cc4)c3cc12	19	6	50
COc1cccc(-c2nnc(NC(=O)c3cccc(F)c3)o2)c1	-2	98*	98*
O=C(O)c1ccccc1NS(=O)(=O)c1ccc(NN=Cc2cccc(Cl)c2)c([N+](=O)[O-])c1	8	90*	-11
O=C(NN=Cc1cccc2ccccc12)C1CC1	25	-4	-3
CCOc1ccc(CN=C(N)N=C(N)N)cc1Cl	nt	4	1
SMILES	Mtb hypoxia rep	ugtP null kill	RN4220 kill
O=C(NNc1ccccc1)c1ccccc1	6	3	2
Cc1cccc(C)c1NC(=O)CN(C)C(=O)c1ccccc1Sc1ccccc1C#N	-1	0	6
O=C(OCC#CCSc1nnc(-c2cccc3ccccc23)o1)c1ccc(Cl)cc1	nt	11	5
Cc1ccc(S(=O)(=O)N2C(c3cccs3)CC=C(C(=O)O)C2c2ccccc2F)cc1 (stereo not given)	2	-6	19
O=C(Nc1cccc(O)c1)c1ccc(Br)cc1	9	-1	9
Cc1c(CC(=O)N[C@@H](C)C(=O)O)c(=O)oc2cc3occ(-c4ccccc4)c3cc12	10	7	3
C[n+]1c(-c2ccccc2)sc([S-])c1-c1ccccc1	7	1	8
Clc1ccc(C(c2ccccc2Cl)C(Cl)Cl)cc1 (stereo not given)	1	93*	-9
O=[N+]([O-])c1cccc(-c2nc3ccc([N+](=O)[O-])cc3[nH]2)c1	-6	-15	-1
CCc1ccc(OCC(=O)NNC(=O)CSc2nnc(-c3ccc(C)cc3)n2C)cc1	1	2	7
Cc1nnc(SCC(=O)NNC(=O)COc2ccc(Br)cc2)n1C	32*	1	3
NCCCCCNC(=O)c1[nH]cnc1C(=O)NC(Cc1ccccc1)C(=O)OCc1ccccc1 (stereo not given)	11	0	-1
CCC1=C(OC(=O)N(CC)CC)N2C(=O)OC(=NCC3CC3)[C@]2(C)C2C1=CCC1C(=O)N(CC(=O)OC)C(=O)C12 (stereo not given in full)	17	1	7
CCOC(=O)[C@]12Cc3cc(OC)ccc3C1N(Cc1ccccc1)C(=O)c1ccccc12 (stereo not given in full)	6	18	0
Cc1ccc(S(=O)(=O)N2[C@@H](c3ccc(C(C)(C)C)cc3)C(C(=O)O)=CC[C@H]2c2ccc(Cl)cc2)cc1	-4	80	99*
O=c1c2ccccc2oc2ccc(-c3ccc4[nH]ccc4c3)cc12	3	92*	13
O=C(CSc1nc2ccccc2[nH]1)NN=C/C=C\c1ccccc1[N+](=O)[O-]	6	97*	98*
COc1ccc(-n2c(-c3ccc(Cl)cc3)c[n+]3c2CCc2ccccc2-3)cc1	19	-15	0
O=C(Nc1nnc(-c2ccccc2Cl)o1)c1ccc(S(=O)(=O)N2CCCCCC2)cc1	-5	96*	100*
CCOc1cc(CNCCO)cc(Br)c1OCc1ccc(Cl)cc1Cl	25	98*	100*
CC(NC(=O)COC(=O)c1ccc(N2CCCC2=O)cc1)c1ccc(F)cc1 (stereo not given)	33*	2	5
CCOc1ccc(NC(=S)NC(=O)/C=C/c2ccco2)cc1	nt	73	-1
O=C1NC(c2ccccc2)COC(=O)C(Cc2ccc(F)cc2)CC=CCC1CC(=O)N(CCO)Cc1ccccc1 (stereo not given)	11	12	6
O=[N+]([O-])c1ccc(-c2csc(NN=Cc3cccnc3)n2)cc1	3	22	7
Cc1ccc(C2c3c(C)nn(-c4ccc([N+](=O)[O-])cc4)c3N=C3C(=O)Nc4ccccc4N32)cc1 (stereo not given)	40*	3	2
SMILES	Mtb hypoxia rep	ugtP null kill	RN4220 kill
Cc1cc(N2CCOCC2)ccc1C=C1NC(=O)N(CC(=O)Nc2ccc(F)cc2)C1=O	-4	-3	10
COc1cc(C=NNS(=O)(=O)c2ccccc2)cc(OC)c1OC	7	7	4
Cc1ccn(CC(=O)NN=Cc2cc([N+](=O)[O-])ccc2O)n1	3	83*	93*
O=[N+]([O-])c1ccc(N=Nc2c(Cl)cc(O)cc2Cl)cc1	-5	99*	100*
O=C(CCCOc1ccc(Cl)cc1Cl)Nc1ccccc1C(=O)O	34*	23	25
CC(c1ccccc1)N1C(=O)c2ccc(C(=O)Nc3ccc(Br)cc3C(=O)O)cc2C1=O (stereo not given)	11	92*	100*
OCCC1CC(O)C(O)[C@]2(OCCc3ccccc32)O1 (stereo not given in full)	-1	-4	-4
